The first assay deals with NCAPG2. Briefly: pooled miR-30 sensor sort-seq; sequence = guide strand. As to conditions: shRNA.
As to AACATCTTTACACACAGTCAGG, the sensor-assay potency score (higher = more potent) is -1.69.
Still for that read-out and setting: under TTTACCTGCATTAATAACCAGG stands -0.888; under TTGCAAAAACTCTCCAACCAGC, -0.983; under TTCAATGCTATCCTCTTCCAAA, -0.814.
Regarding TATAATAACACATTCCAGTAGG, the sensor-assay potency score (higher = more potent) is -0.388.
Same read-out and setting: under TTCTGAGCAGAACTTGTGCTGA stands -0.264; under TAAGCAATGACGAATAACGTGA, 0.14.
The same measure, in the same setting: under TTCCATATTGTCTTCACCCTGG stands -0.0247.

Another assay addresses NCF1. The assay is described as above. The conditions noted are these: shRNA.
Turning to TTTTGCAGGTACATGGACGGGA, the sensor-assay potency score (higher = more potent) came to 0.437.
Still for that read-out and setting: under TAAGGTTTTATGGAACTCGTAG stands 0.251.
In turn, TTTGTCTGGTTGTCCGTGGGGA had a sensor-assay potency score (higher = more potent) of 0.0821.
On to TTATGGAACTCGTAGATCTCGG, for which the sensor-assay potency score (higher = more potent) was -0.843.
Same read-out and setting: the same measure for TGGAACTCGTAGATCTCGGTGA: 0.128; for AACATGTACACATAGTGCTGGC: -0.578; for TTCATCTGACAGAACCACCAAC: -0.468.
Same read-out and setting: the same measure for TTCCGCTTGGTGCTCTCGCTGC: -1.
Same read-out and setting: under TTGGTGCTCTCGCTGCAGCGGT stands -1.07.
In turn, TAGATCTCGGTGAAGCGCCGGT had a sensor-assay potency score (higher = more potent) of 0.272.
The same measure, in the same setting: the same measure for TCTGACAGAACCACCAACCGCT: 0.511; for TTTTTTGTCTGGTTGTCCGTGG: 0.905.

A further assay concerns the target NCR3. The assay is described as above. The conditions noted are these: shRNA.
Turning to TCTCGGAACCACGTGACGGAGC, the sensor-assay potency score (higher = more potent) is -0.976.
Same read-out and setting: the same measure for TATTGGGTGAATGACAGTGTTC: -1.59; for TCCAGGTCAGACATTTGCCCTG: -1.34; for TTCCAGGTCAGACATTTGCCCT: -1.63.
The same measure, in the same setting: the same measure for ACTCTGCACACGTAGATGCTGG: -1.18; for AAGCTGACAGCATAGAATCCAG: -0.853.
On the same count and under the same terms, under TGGAACCACCTCATCTCGGAAC stands -1.16; under ATGTTCTTTCTCCACCACCAGC, -2.11; under TTTGCCCTGGTAATAGACGGTG, -0.728.
For TAGCTGAGGATGTTCTTTCTCC, the sensor-assay potency score (higher = more potent) was -0.477.
The same measure, in the same setting: under TCTTTCTCCACCACCAGCCGAG stands -1.09.
TTCTTTCTCCACCACCAGCCGA: the sensor-assay potency score (higher = more potent) was -1.65.

A further assay deals with NCSTN. The assay is described as above. As to conditions: shRNA.
For TAGCATGCTCCACACATTGTAA, the sensor-assay potency score (higher = more potent) is -1.37.
As for TTCCACTGTATTTCTCTGCAGT, the sensor-assay potency score (higher = more potent) turned out to be 0.342.
The sequence TCGAGCTCGAAGAAATCGCTGC came in with a sensor-assay potency score (higher = more potent) of 0.0428.
TCAGCCTGAACTGTGTCGCTGA: the sensor-assay potency score (higher = more potent) came to 0.319.
Consider TTGGAGTAAACACCAAACCCAT, for which the sensor-assay potency score (higher = more potent) was -1.26.
As to TATATCTTCCTCTCCACTGAGT, the sensor-assay potency score (higher = more potent) is -0.425.
Same read-out and setting: the same measure for TTAAACAGGAGCAAGAAGCTTC: -0.218; for TACTGTACAACATAAGTGGTGT: 0.405.

The values are drawn from the OligoGym collection.
Note: reference of the scale not given here.
